biological target: PITX2 (Homo sapiens, UniProt Q99697 72-157); assay: PBM; 200 nM protein, PBS; details: dsDNA, one strand shown

Sequence | binding signal
GATGATAA | 9.84 upbm affinity estimate (log intensity, higher = more binding, comparable within an allelic series)
TGACGCAA | 8.04 upbm affinity estimate (log intensity, higher = more binding, comparable within an allelic series)
GACGCGAC | 7.93 upbm affinity estimate (log intensity, higher = more binding, comparable within an allelic series)
GACAACGC | 7.92 upbm affinity estimate (log intensity, higher = more binding, comparable within an allelic series)
CATTATTC | 9.49 upbm affinity estimate (log intensity, higher = more binding, comparable within an allelic series)
CAGTACTG | 7.98 upbm affinity estimate (log intensity, higher = more binding, comparable within an allelic series)
CTAAATCC | 12.4 upbm affinity estimate (log intensity, higher = more binding, comparable within an allelic series)
ACTCGACC | 7.76 upbm affinity estimate (log intensity, higher = more binding, comparable within an allelic series)
GCGCTGCA | 8.03 upbm affinity estimate (log intensity, higher = more binding, comparable within an allelic series)
AGCGTGGG | 8.14 upbm affinity estimate (log intensity, higher = more binding, comparable within an allelic series)
GAAGGTCA | 7.87 upbm affinity estimate (log intensity, higher = more binding, comparable within an allelic series)
ATAAATCC | 12.3 upbm affinity estimate (log intensity, higher = more binding, comparable within an allelic series)
AGGCGTCC | 7.84 upbm affinity estimate (log intensity, higher = more binding, comparable within an allelic series)
CCAAATCG | 9.39 upbm affinity estimate (log intensity, higher = more binding, comparable within an allelic series)
AAAGCCGA | 9.6 upbm affinity estimate (log intensity, higher = more binding, comparable within an allelic series)
AGATTTAT | 11 upbm affinity estimate (log intensity, higher = more binding, comparable within an allelic series)
AGGGCTTA | 12.3 upbm affinity estimate (log intensity, higher = more binding, comparable within an allelic series)
CAGTTCCG | 8.03 upbm affinity estimate (log intensity, higher = more binding, comparable within an allelic series)
CAGACACG | 7.83 upbm affinity estimate (log intensity, higher = more binding, comparable within an allelic series)
ACGTGTCC | 8.04 upbm affinity estimate (log intensity, higher = more binding, comparable within an allelic series)

Sequence | binding signal
GCACGCCA | 7.9 upbm affinity estimate (log intensity, higher = more binding, comparable within an allelic series)
ACAATCCC | 10.3 upbm affinity estimate (log intensity, higher = more binding, comparable within an allelic series)
GGATCCTA | 9.17 upbm affinity estimate (log intensity, higher = more binding, comparable within an allelic series)
ATATAAAG | 9.37 upbm affinity estimate (log intensity, higher = more binding, comparable within an allelic series)
GAATATTA | 9.35 upbm affinity estimate (log intensity, higher = more binding, comparable within an allelic series)
CAAAATAC | 9.13 upbm affinity estimate (log intensity, higher = more binding, comparable within an allelic series)
GAGATATC | 8.8 upbm affinity estimate (log intensity, higher = more binding, comparable within an allelic series)
CTCCCCGA | 8.1 upbm affinity estimate (log intensity, higher = more binding, comparable within an allelic series)
AACGAGGC | 7.79 upbm affinity estimate (log intensity, higher = more binding, comparable within an allelic series)
CCTACGTC | 7.98 upbm affinity estimate (log intensity, higher = more binding, comparable within an allelic series)
ATTCAAAT | 9.75 upbm affinity estimate (log intensity, higher = more binding, comparable within an allelic series)
CAACGGGC | 7.95 upbm affinity estimate (log intensity, higher = more binding, comparable within an allelic series)
TCTTGGCA | 7.96 upbm affinity estimate (log intensity, higher = more binding, comparable within an allelic series)
ACAGATCT | 9.05 upbm affinity estimate (log intensity, higher = more binding, comparable within an allelic series)
AGATCCGG | 9.62 upbm affinity estimate (log intensity, higher = more binding, comparable within an allelic series)
TATTAGCA | 10.1 upbm affinity estimate (log intensity, higher = more binding, comparable within an allelic series)
GAGATCAC | 9.79 upbm affinity estimate (log intensity, higher = more binding, comparable within an allelic series)
AGTGCCTC | 7.74 upbm affinity estimate (log intensity, higher = more binding, comparable within an allelic series)
ACTGTCAG | 7.86 upbm affinity estimate (log intensity, higher = more binding, comparable within an allelic series)
ATGAGCCC | 9.64 upbm affinity estimate (log intensity, higher = more binding, comparable within an allelic series)
